This is a sample that favours compounds with a hit; in the whole collection about 0.4% have one here.
FMDV FLuc – FMDV antiviral activity by firefly signal. FMDV antiviral cell assay, firefly luciferase signal. Potency, µM (titrated, usually from 57.5 µM), hits mostly inhibitors. hit rate 0.23% among 120,000. AID 1745856; also: nearly all actives have a fitted effect of over 60% in size
FMDV RLuc – antivirals against foot and mouth disease virus replicon; Potency, µM (series often up to 57.5 µM), most hits filed as inhibitors; hit rate 0.32% among 120,000; AID 1745857; FMDV replicon cells, Renilla luciferase signal; also: nearly all actives have a fitted effect of over 55% in size
Of the large screens only hits and unclear results are named; the others gave an inactive call. Calls follow the shape of the full dose curve.

Cn1nc(CC(=O)Nc2ccc(F)cc2Cl)c2ccccc2c1=O	FMDV FLuc inconclusive, FMDV RLuc 7.1µM
Cn1nc(CC(=O)Nc2cccc(OC(=O)c3ccc(Cl)cc3)c2)c2ccccc2c1=O	none
Cc1nc2cc(NC(=O)c3ccc(C(C)(C)C)cc3)ccc2o1	FMDV FLuc 7.9µM, FMDV RLuc 4.5µM
Cc1ccc(NC(=O)COC(=O)c2ccc3ccccc3n2)c(C)c1	FMDV FLuc inconclusive, FMDV RLuc 22µM
Cc1ccc(NC(=O)C2CCCN2S(=O)(=O)c2ccc3c(c2)CCCC(=O)N3)cc1C (configuration not stated)	FMDV FLuc 35µM, FMDV RLuc 28µM
O=S(=O)(/C(=C/c1ccc2ccccc2c1)c1nc2ccccc2[nH]1)c1ccccc1	FMDV FLuc 35µM, FMDV RLuc 16µM
COc1ccc(C2CC(=O)Nc3cc4c(cc32)OCO4)c(OC)c1 (configuration not stated)	none
COc1cc(NC(=O)c2ccc(NS(C)(=O)=O)cc2)cc(OC)c1OC	none
CCOc1ccc(NC(=O)COc2ccc(OC)cc2)c2cccnc12	none
COc1ccc(NC(=O)COc2ccc(Cl)cc2)c2cccnc12	FMDV FLuc inconclusive, FMDV RLuc 11µM
COc1ccc(NC(=O)c2nc(S(=O)(=O)Cc3ccc(C)cc3)ncc2Cl)cc1	none
Oc1c(Br)cc(Cl)cc1Cc1cc(Cl)cc(Br)c1O	FMDV FLuc inconclusive, FMDV RLuc 3.5µM
Fc1cccc(/C=N/Nc2ccc(Cl)c(Cl)c2)c1	none
CCCCN(CC)S(=O)(=O)c1ccc(C(=O)Nc2ccc(Cl)c3ncsc23)cc1	none
COc1ccccc1NC(=O)Cc1nn(C)c(=O)c2ccccc12	FMDV FLuc 10µM, FMDV RLuc 10µM
CC1=C(C#N)C(c2cc(Br)ccc2OC(F)F)C(C#N)=C(C)N1	FMDV FLuc inconclusive, FMDV RLuc 28µM
Cc1cc(Cl)ccc1OCCCc1n[nH]c(=S)n1Cc1ccco1	FMDV FLuc inconclusive
Cc1ccccc1C(=O)Nc1ccc2nc(SCC(=O)N(C)c3ccccc3)sc2c1	none
Cc1ccc(CNC(=O)C2(CC(=O)NC(C)(C)C)CCCC2)cc1	none
Brc1ccc(-c2csc3ncnc(Sc4nnc(C5CC5)o4)c23)cc1	FMDV FLuc 25µM, FMDV RLuc inconclusive
Cc1cc(C(=O)Cn2c(Cl)nc3c2c(=O)n(C)c(=O)n3C)c(C)n1Cc1ccc(F)cc1	none
COc1ccc(S(=O)(=O)N2CCN(C(=O)c3cn[nH]c3-c3ccccc3)CC2)cc1	none
COc1ccccc1CNC(=O)c1c(O)nc2c(C)cccn2c1=O	FMDV FLuc inconclusive, FMDV RLuc 35µM
COc1ccc(NC(=O)c2ccccc2Cl)c2cccnc12	none
COc1ccccc1CNC(=O)CN1C(=O)CCCc2ccccc21	none
CCn1nc(C(=O)OCC(=O)Nc2ccc(Cl)c(S(=O)(=O)N(C)C)c2)c2ccccc2c1=O	none
Cn1nc(CC(=O)Nc2ccc(Cl)cc2)c2ccccc2c1=O	FMDV FLuc inconclusive, FMDV RLuc 2.8µM
CC(/C=C/N(C)C)=C\C=[N+](C)C	FMDV FLuc 8.9µM, FMDV RLuc 4µM
COc1cc(CN(C(=O)COc2ccc(Br)cc2)c2ccccn2)cc(OC)c1OC	FMDV RLuc 22µM
O=C(Nc1ccccc1O)c1cc(=O)[nH]c2ccccc12	none
O=C(Nc1nc2c(s1)CCCCC2)c1ccc(Cl)cc1	FMDV RLuc 10µM
Cn1nc(CC(=O)NCc2ccc(F)cc2)c2ccccc2c1=O	FMDV RLuc inconclusive
Nc1nonc1C(=O)N1CCN(C(=O)Nc2ccc(F)c(Cl)c2)CC1	none
NC(=O)NNC(=S)Nc1ccccc1	none
C=C1CCC2C(C)(C)CCCC2(C)C1CC/C(C)=C\CC/C(C)=N/NC(N)=O (configuration not stated)	none
CC(C)(C)C(=O)NCC(=O)N1CCC(c2nc3ccccc3o2)CC1	none
COc1cc(=O)n(-c2ccccc2C)nc1C(=O)NCc1ccc(Cl)cc1	none
CC(C)CC(NS(C)(=O)=O)C(=O)O (configuration not stated)	none
Cc1ccc(OCC(O)Cn2c(NCC(=O)O)nc3c2c(=O)n(C)c(=O)n3C)cc1 (configuration not stated)	none
COc1cc(CN(C(=O)COc2ccc(C)cc2)c2ccccn2)cc(OC)c1OC	none
O=C(Nc1nc(C23CC4CC(CC(C4)C2)C3)cs1)c1ccncc1	FMDV FLuc 14µM, FMDV RLuc 8.9µM
Cc1nc(-c2cccc(NC(=O)c3ccc4[nH]c(C)c(C)c4c3)c2)cs1	FMDV FLuc inconclusive
Cc1ccc(C)c(NC(=O)COC(=O)c2ccc3ccccc3n2)c1	none
COC(=O)Cc1c(C)c2ccc(OCc3ccccc3F)c(C)c2oc1=O	none
CCOC(=O)Cc1ccc(NC(=O)n2ncc3c(C)cccc32)cc1	FMDV FLuc inconclusive
CCn1c(C)cc(-c2csc(NCc3ccccc3OC)n2)c1C	none
C=CCNc1nc2c(c(=O)n(C)c(=O)n2C)n1CC	none
C=CCNc1nc2c(c(=O)n(C)c(=O)n2C)n1CCC(C)C	FMDV FLuc 28µM, FMDV RLuc 16µM
CC(=O)NC1=NN(C(C)=O)C(c2cccc(OCc3ccccc3F)c2)S1 (configuration not stated)	none
CCOC(=O)Cc1ccc(NC(=O)n2ncc3cc(Cl)ccc32)cc1	FMDV FLuc 7.9µM
COC(=O)C1CN(Cc2ccc(OC)cc2)CCS(=O)(=O)N1Cc1ccc(C(F)(F)F)cc1 (configuration not stated)	FMDV FLuc 32µM, FMDV RLuc inconclusive
CC1=C(C#N)C(c2ccccc2C)C(C#N)=C(C)N1	none
Cc1csc2nc(-c3cccc(NC(=O)c4ccccc4F)c3)cn12	none
Cc1cc(C)c(NC(=O)Cn2nnc(C(=O)NCc3cccs3)c2N)c(C)c1	FMDV FLuc 35µM
COc1ccc(C(=O)Nc2cccc(-c3nc4cc(Cl)ccc4o3)c2)c(OC)c1	none
CCOc1ccc(/C=C(\C)[N+](=O)[O-])cc1	FMDV FLuc inconclusive
Cn1c(SCc2nc(N)nc(Nc3ccc(F)cc3)n2)nnc1C1CC1	none
Cc1cc(C(=O)Cn2c(Cl)nc3c2c(=O)n(C)c(=O)n3C)c(C)n1CC(F)(F)F	FMDV FLuc 22µM, FMDV RLuc 16µM
CC(C)COc1ccccc1C1CC(=O)Nc2cc3c(cc21)OCO3 (configuration not stated)	FMDV FLuc inconclusive, FMDV RLuc 13µM
COc1ccc(-n2c(SC(C(=O)N3CCCC3)c3ccccc3)nnc2-c2ccncc2)cc1 (configuration not stated)	none
C#CCN(Cc1ccc(C)cc1)C(=O)C1CCCN(C(=O)CC)C1 (configuration not stated)	none
COc1ccc(C2C=C(c3ccc(Br)cc3)Nc3ncnn32)cc1 (configuration not stated)	none
CCOc1ccc(C(=O)Nc2ccc3nc(SCC(=O)N(C)c4ccccc4)sc3c2)cc1	FMDV FLuc 7.9µM, FMDV RLuc inconclusive
CCOC(=O)N1CCN(C(=O)CSc2nnc(-c3ccc(Cl)cc3)n2Cc2ccco2)CC1	none
CC(C)CCn1c(C2CC(=O)N(Cc3ccc(F)cc3)C2)nc2ccccc21 (configuration not stated)	FMDV FLuc 18µM, FMDV RLuc 18µM
CCCOc1ccc(C2C3=C(CC(C)(C)CC3=O)Nc3cc4c(cc32)OCO4)cc1 (configuration not stated)	none
CC(C)(C)c1ccc2c(c1)OCCOCCOCCOc1cc(C(C)(C)C)ccc1OCCOCCOCCO2	FMDV FLuc inconclusive, FMDV RLuc 28µM
O=C(Nc1nc(C23CC4CC(CC(C4)C2)C3)cs1)c1ccc(=O)[nH]c1	none
N#Cc1c(N)nc2c(c1-c1ccc(Br)cc1)CCCC2	none
COc1ccc(Br)cc1/C=C(\C#N)C(N)=C(C#N)C#N	none
Oc1ccc2c(c1)OCCOCCOc1cc(O)ccc1OCCO2	none

Screening data: PubChem, National Center for Advancing Translational Sciences (NCATS)
